Hits are enriched below; roughly 9.3% of the tested compounds scored in any of these assays.
ELG1 genotoxic: inducers of genotoxicity in HEK293T ELG1-luciferase cells; HEK293T ELG1-luciferase reporter, luminescence, 16 h; Potency, µM (titrated, usually from 46 µM), most hits filed as activators; actives 1.3% (n = 330,000); AID 504466; also: nearly all actives have a fitted effect of over 60% in size
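Cells (2,000/well) expressing the ELG1-luciferase fusion are dosed by pin tool and kept 16 hr at 37 °C, 5% CO2. Signal comes from ONE-Glo luciferase reagent after 30 min at room temperature.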
FLuc counter: inhibits or activates purified firefly luciferase, miR-21 counter-screen; P08659; purified FLuc, Km substrates, luminescence inhibition; Potency, µM (titrated, usually from 57.5 µM), usual class: inhibitors; actives 6.9% (n = 360,000); AID 588342; also: nearly all actives have a fitted effect of over 55% in size
Target sequence (P08659 whole entry, looked up): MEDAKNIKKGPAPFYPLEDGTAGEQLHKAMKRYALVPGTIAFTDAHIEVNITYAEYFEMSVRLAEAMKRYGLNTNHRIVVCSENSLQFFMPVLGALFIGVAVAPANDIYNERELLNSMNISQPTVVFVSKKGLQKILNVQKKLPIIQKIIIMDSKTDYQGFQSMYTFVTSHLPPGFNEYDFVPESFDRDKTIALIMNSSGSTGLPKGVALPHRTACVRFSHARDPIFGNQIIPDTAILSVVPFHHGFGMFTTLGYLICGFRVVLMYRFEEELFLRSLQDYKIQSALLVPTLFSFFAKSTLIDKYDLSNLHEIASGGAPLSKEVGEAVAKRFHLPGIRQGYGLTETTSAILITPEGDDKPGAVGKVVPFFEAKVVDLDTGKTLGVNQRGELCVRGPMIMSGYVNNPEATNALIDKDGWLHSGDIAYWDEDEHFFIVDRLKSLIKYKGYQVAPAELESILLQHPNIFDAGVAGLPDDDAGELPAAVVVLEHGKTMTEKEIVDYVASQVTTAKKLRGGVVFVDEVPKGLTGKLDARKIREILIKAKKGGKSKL
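Biochemical qHTS of compounds, final roughly 60 µM downward over six points, against 10 nM purified firefly luciferase using Km concentrations of substrates (10 uM D-luciferin, 10 uM ATP) in Tris acetate pH 7.5 buffer; luminescence output.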
NPC1 prom act: activates the NPC1 promoter | Huh7 NPC1 promoter luciferase reporter, 24 h | Potency, µM (doses to about 9.22 µM), actives largely listed as activators | actives 2.4% (n = 320,000) | AID 485313; also: nearly all actives have a fitted effect of over 60% in size
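Compounds in DMSO were transferred onto Huh7 NPC1-luciferase reporter cells pre-incubated 2 h; after 24 h at 37 °C, Amplite reagent was dispensed and luminescence recorded 10 min later.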
SMN2 splice enh: enhancers of SMN2 splice variant expression. actives 2.8% (n = 210,000). HEK293 SMN2-luciferase splicing reporter, luminescence, 30-36 h. Potency, µM (top dose mostly 46.1 µM), most hits filed as activators; also: nearly all actives have a fitted effect of over 55% in size
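qHTS luciferase splicing reporter: luminescence rises when SMN2 exon 7 is included in transfected HEK293 cells. Compound exposure lasted 30-36 h at 37C, with 4.5 mM final sodium butyrate as control, followed by a ONE-Glo read.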
Rab9 promoter act: Rab9 promoter activation; Huh7 Rab9 promoter-luciferase reporter, luminescence, 24 h; Potency, µM (series often up to 9.22 µM), hits mostly activators; actives 2.8% (n = 320,000); AID 485297; also: nearly all actives have a fitted effect of over 60% in size
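Luciferase signal after 10 min detection reagent at ambient indicates Rab9 promoter upregulation; stably transfected Huh7 cells were treated 24 h with compound in DMSO at 37 °C, 5% CO2.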
ELG1 repair inh: inhibitors of ELG1-dependent DNA repair in HEK293T cells | actives 2.3% (n = 330,000) | Potency, µM (series often up to 46.1 µM), actives largely listed as inhibitors | HEK293T ELG1-luciferase reporter, luminescence, 16 h; DNA damage induced by 5-fluorouridine; also: nearly all actives have a fitted effect of over 55% in size
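Reporter activity after DNA damage by 5-fluorouridine is monitored. Compound-treated cells incubate 16 hr at 37 °C, then ONE-Glo is added for 30 min before luminescence reading.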
Numbers stand for hits; – = inactive; ? = inconclusive; · = no result shown; [ ] = remark or other dose. Calls follow the shape of the dose curve; as a rule, active = well fitted curve in the direction sought with a large enough effect; inconclusive = small, poorly fitted or top-dose-only effect, or another doubt; inactive = no such curve, though single readings can be large; an effect the other way counts as inactive or inconclusive.

SMILES	ELG1 genotoxic	FLuc counter	NPC1 prom act	SMN2 splice enh	Rab9 promoter act	ELG1 repair inh
CCCCN(Cc1ccccc1)C(=O)c1oc(=O)c2ccccc2c1-c1ccc(C)cc1	·	–	·	–	·	·
O=C(CSc1nc2ccc([N+](=O)[O-])cc2[nH]1)NC1CCCCCC1	–	–	–	·	–	16µM
O=C1c2ccccc2CCC1C(O)c1ccccn1 (stereo unspecified)	–	15µM	–	·	–	?
Cc1ccc(OCc2cc(C(=O)N3CCN(C4CCCCC4)CC3)no2)cc1C	–[9.26 µM]	?	–	·	–	?
Cc1ccc(C)c(NC(=O)C2CCN(c3nn4c(=O)cc(C)nc4s3)CC2)c1	·	–	·	–	·	·
Cc1ccc(CNC(=O)Cn2ccn(-c3ccc(F)c(F)c3)c(=O)c2=O)cc1	·	–	·	·	·	·
Cc1ccc2oc(=O)c3cc(C(=O)Nc4ccc(F)cc4F)sc3c2c1	·	–	·	–	·	·
COc1ccc(-c2nc3c4ccccc4n(CC(=O)Nc4ccc(C(C)C)cc4)c(=O)n3n2)cc1	·	–	·	·	·	·
CCOC(=O)Cc1cc(=O)n(-c2nc3ccccc3s2)[nH]1	–	24µM	–	–	–	–
CCCOc1ccc(C(=O)NC(=S)NNC(=O)c2c(-c3ccccc3)noc2C)cc1	–	–	–	·	–	7.3µM
O=C(Nc1nccc(-c2cccs2)n1)c1ccccc1Cl	–	–	–	–	–	?
COc1cccc(Nc2cc(C)nc3nc(-c4ccc(Cl)cc4)nn23)c1	·	–	·	–	·	·
COc1ccc(CNS(=O)(=O)c2ccc(N3CCCCS3(=O)=O)cc2)cc1	·	–	·	·	·	·
Clc1ccc(-c2nnc(N3CCCC3)nn2)cc1	?	1.2µM	?	6.3µM	0.32µM	?
Cc1ccccc1Nc1nc(CSc2nnc(-c3ccoc3C)n2C)cs1	–	16.9µM	–	–	–	–
O=S(=O)(NC(=NCc1ccccc1)c1ccccc1)c1ccc(Br)cc1	–	–	–	·	–	–
CC(C)(O)/C=C/C[C@](C)(O)C1CC[C@]2(C)C1[C@H](O[C@H]1O[C@@H](CO)[C@H](O)[C@@H](O)[C@@H]1O)CC1[C@@]3(C)CC[C@H](O)C(C)(C)C3[C@@H](O)C[C@]12C (stereo partly specified)	–	·	·	·	·	–
O=C(O)CCCNC(=O)c1ccccn1	–	–	–	–	–	–
CCOC(=O)N1CCN(C(=O)CSc2ccc3nnc(-c4cccnc4)n3n2)CC1	–	–	–	–	–	–
CC1=C(C#N)c2nc(N)c(C#N)c(C)c2/C1=C\c1ccc(-c2ccccc2C(=O)O)o1	–	?	–	–	–	8.2µM
CCOc1ccc(-n2nc3ccc(N)cc3n2)cc1	?	0.757µM	?	·	–	?
Cn1c(=O)n(C)c2cc(NS(=O)(=O)c3ccccc3)ccc21	18µM	–	–	·	–	?
NC(=O)c1ccc(CN2CCc3ccccc3C2)cc1	–	–	–	·	–	–
Cc1cc(NC(=O)Nc2ccc(F)cc2F)n(C)n1	–	–	–	–	–	–
Cc1cc(C(C)(C)C)ccc1OCCCCN1CCCC1	–	–	–	–	–	–
SMILES	ELG1 genotoxic	FLuc counter	NPC1 prom act	SMN2 splice enh	Rab9 promoter act	ELG1 repair inh
Cc1cc(N/N=C/c2ccc(F)cc2)nc(NCc2ccccc2)n1	–	10.7µM	–	·	–	–
CCCc1ccc2oc(C(=O)N3CCC(COC)C3)c(C)c2c1 (stereo unspecified)	?	12µM	2.8µM	·	2.8µM	?
Cc1cccc(NC(=O)c2nc[nH]c2C(=O)NC2CCN(C(=O)OC(C)(C)C)CC2)c1	–	–	–	·	–	26µM
Cc1ccc(CC2CC(=O)N(c3nc4ccccc4s3)C2=O)cc1 (stereo unspecified)	–	27µM	–	·	–	–
N#Cc1cc2c(=O)n3ccccc3nc2n(-c2nnc(SCc3ccc(F)cc3)s2)c1=O	·	–	·	–	·	·
Cc1[nH]n(-c2ccccc2)c(=O)c1C(=O)Nc1ccccc1	–	16.9µM	–	·	–	?
O=C(CSc1nc2c([nH]c3ccccc32)c(=O)n1-c1cccc(Cl)c1)NCC1CCCO1 (stereo unspecified)	·	–	·	·	·	·
O=[N+]([O-])c1ccc(N=Nc2c(Cl)cc(O)cc2Cl)cc1	–	2.7µM	–	·	–	?
Cc1cccn2cc(-c3ccc(F)cc3)nc12	0.92µM	2.4µM	1.1µM	·	1.8µM	?
CCc1ccc(NC2CC(=O)N(CCc3ccc(OC)c(OC)c3)C2=O)cc1 (stereo unspecified)	–	–	–	–	–	?
O=C(Nc1ccc2[nH]c(=O)[nH]c2c1)c1cccc([N+](=O)[O-])c1	–	–	–	·	–	–
COc1ccc(Cc2nc3ccc(C(=O)N(C)C(C)c4nccs4)cc3o2)cc1 (stereo unspecified)	–	–	–	·	–	–
COc1ccc(/C=C2\N=C(SC)N(c3ccccc3OC)C2=O)cc1	–	?	–	1.3µM	?	?
Cc1ccc(Cn2ncc3c(N4CCN(C)CC4)ncnc32)cc1	–	–	–	–	–	?
Cc1ccc(C(=O)c2cc3ccccc3o2)cc1[N+](=O)[O-]	?	7.6µM	?	–	2.8µM	–
COc1ccc(Nc2nnc(SCC(=O)Nc3ccc4[nH]c(=O)[nH]c4c3)s2)cc1	–	2.39µM	–	·	–	–
Cc1oc(-c2cccc(Br)c2)nc1CSc1nc2ncccc2[nH]1	·	–	·	·	·	·
O=C(NNc1nc2c(F)cc(F)cc2s1)c1ccccc1	–	–	–	–	–	–
CC(=O)N1CCC2(CC1)CCN(c1ncccn1)CC2	·	·	·	–	·	·
COc1cc(/C=N/NC(=O)c2ccc3c(c2)OCCO3)c(Br)c(Br)c1O	–	9.53µM	–	·	–	?
CCCCCC1=C2CNC(CC(C)C)(C(=O)OC)C=C2C(C)C1=O (stereo unspecified)	·	·	·	–	·	·
O=C(CN1CCN(S(=O)(=O)c2cc(Cl)ccc2Cl)CC1)Nc1cccc(F)c1	·	–	·	·	·	·
O=C(O)c1cc(N/N=C/c2ccc(OCc3ccccc3)cc2)ccc1Cl	?	6.7µM	2.5µM	11µM	0.56µM	?
C/C(=N\Nc1nncc2ccccc12)c1ccc(OCC(=O)N(C)C)cc1	–	12µM	–	·	?	?
O=C(/C=C/c1ccc[nH]1)c1ccccc1	–	12µM	–	–	?	?
SMILES	ELG1 genotoxic	FLuc counter	NPC1 prom act	SMN2 splice enh	Rab9 promoter act	ELG1 repair inh
CCOc1ccc(C(=O)O/N=C(\N)c2ccccn2)cc1OCC	?	12µM	1.3µM	·	2.5µM	?
CCCc1cc(C(=O)Nc2cccc(Cl)c2)no1	15µM	1.9µM	–	–	–	?
CCN(CC)CC(C)(C)COC(=O)c1oc2ccccc2c1C	–	–	–	·	–	–
O=C(Nc1nc(-c2ccc(Oc3ccccc3)cc2)cs1)C1=COCCO1	–	?	–	–	–	?
COCCn1c(C)cc(C(=O)CSc2nnnn2C2CCCC2)c1C	?	0.085µM	0.1µM	·	?	?
COc1ccc(S(=O)(=O)NC2CCCC2)c(Cl)c1Cl	–	–	–	–	–	–
Cc1cccc(NC(=O)c2cc(NC(=O)C3CCCCC3C(=O)O)ccc2N2CCOCC2)c1 (stereo unspecified)	–	21µM	–	·	–	?

Source: PubChem BioAssay (National Center for Advancing Translational Sciences (NCATS))
